“And” between values parts separate entries of the source, which are not always exact repeats. Equal values may be shown once.

The record followed here is ChEMBL document CHEMBL1961873, “Compounds: GSK PKIS; Assays: Nanosyn kinase panel” (2012).

The target of assay [1] is T1, Serine/threonine-protein kinase TBK1 (Homo sapiens) (UniProt Q9UHD2).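 Also: values are mean inhibition of TBK1, screened as part of the GSK published kinase inhibitor set.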
T1 sequence (whole entry): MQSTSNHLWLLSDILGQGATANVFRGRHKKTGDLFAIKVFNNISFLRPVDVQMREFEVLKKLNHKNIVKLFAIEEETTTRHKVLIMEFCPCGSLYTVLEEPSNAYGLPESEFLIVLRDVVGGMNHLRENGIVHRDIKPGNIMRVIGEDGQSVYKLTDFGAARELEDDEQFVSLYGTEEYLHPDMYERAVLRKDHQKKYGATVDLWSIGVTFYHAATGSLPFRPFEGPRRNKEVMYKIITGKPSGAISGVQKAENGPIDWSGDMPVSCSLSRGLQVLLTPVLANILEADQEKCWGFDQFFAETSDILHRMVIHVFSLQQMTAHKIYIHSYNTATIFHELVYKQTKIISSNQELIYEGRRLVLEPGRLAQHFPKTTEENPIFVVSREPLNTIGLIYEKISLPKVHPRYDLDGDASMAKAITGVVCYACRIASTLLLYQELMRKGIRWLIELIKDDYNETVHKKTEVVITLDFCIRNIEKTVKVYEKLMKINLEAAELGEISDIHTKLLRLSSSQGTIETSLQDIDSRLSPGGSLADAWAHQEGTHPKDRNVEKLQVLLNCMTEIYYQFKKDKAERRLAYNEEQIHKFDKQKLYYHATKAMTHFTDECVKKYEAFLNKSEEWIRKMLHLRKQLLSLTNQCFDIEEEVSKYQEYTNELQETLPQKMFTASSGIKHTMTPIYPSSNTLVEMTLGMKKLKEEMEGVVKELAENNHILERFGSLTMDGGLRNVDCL
To be noted: at 1 µM.

Assay [2] deals with T2, Testis-specific serine/threonine-protein kinase 1 (Homo sapiens) (UniProt Q9BXA7).
T2 sequence (whole entry): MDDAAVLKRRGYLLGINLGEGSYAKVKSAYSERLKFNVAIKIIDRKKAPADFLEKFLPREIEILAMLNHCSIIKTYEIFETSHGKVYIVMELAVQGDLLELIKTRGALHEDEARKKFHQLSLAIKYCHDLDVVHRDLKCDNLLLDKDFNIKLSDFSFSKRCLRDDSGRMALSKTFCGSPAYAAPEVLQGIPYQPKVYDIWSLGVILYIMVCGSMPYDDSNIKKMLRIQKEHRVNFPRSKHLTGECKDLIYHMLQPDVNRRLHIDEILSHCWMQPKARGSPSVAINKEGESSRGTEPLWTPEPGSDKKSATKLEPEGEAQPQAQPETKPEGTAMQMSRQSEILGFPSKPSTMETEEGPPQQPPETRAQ
To be noted: at 0.1 µM.

For assay [3], the target named is T2, Testis-specific serine/threonine-protein kinase 1 (Homo sapiens). The note with it: at 1 µM.
Assay [4] has as its target T3, Testis-specific serine/threonine-protein kinase 2 (Homo sapiens) (UniProt Q96PF2).
T3 sequence (whole entry): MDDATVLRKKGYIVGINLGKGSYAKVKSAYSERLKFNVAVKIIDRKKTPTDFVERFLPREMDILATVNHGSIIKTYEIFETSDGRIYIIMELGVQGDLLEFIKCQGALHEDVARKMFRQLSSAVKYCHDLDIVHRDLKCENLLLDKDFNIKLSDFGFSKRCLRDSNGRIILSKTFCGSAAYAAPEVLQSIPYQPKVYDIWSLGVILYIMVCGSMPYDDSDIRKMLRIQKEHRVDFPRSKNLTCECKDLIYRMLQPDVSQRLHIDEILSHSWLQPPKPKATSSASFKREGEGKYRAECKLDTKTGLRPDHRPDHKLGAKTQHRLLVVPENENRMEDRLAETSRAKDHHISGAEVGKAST
To be noted: at 0.1 µM.

Assay [5] has as its target T3, Testis-specific serine/threonine-protein kinase 2 (Homo sapiens). To be noted: at 1 µM.
For assay [6], the target named is Casein kinase I isoform alpha (Homo sapiens) (UniProt P48729). The note with it: at 0.1 µM.
Assay [7] has the same target. The note with it: at 1 µM.
Assay [8] has as its target Casein kinase I isoform gamma-1 (Homo sapiens) (UniProt Q9HCP0). The note with it: at 0.1 µM.
Assay [9] has the same target. The note with it: at 1 µM.
Assay [10] concerns the target Casein kinase I isoform gamma-2 (Homo sapiens) (UniProt P78368). The note with it: at 0.1 µM.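 Also: values are mean inhibition figures reported as part of the GSK PKIS dataset.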

Chain of Casein kinase I isoform gamma-2 (Homo sapiens) (P78368 whole entry, looked up, canonical isoform): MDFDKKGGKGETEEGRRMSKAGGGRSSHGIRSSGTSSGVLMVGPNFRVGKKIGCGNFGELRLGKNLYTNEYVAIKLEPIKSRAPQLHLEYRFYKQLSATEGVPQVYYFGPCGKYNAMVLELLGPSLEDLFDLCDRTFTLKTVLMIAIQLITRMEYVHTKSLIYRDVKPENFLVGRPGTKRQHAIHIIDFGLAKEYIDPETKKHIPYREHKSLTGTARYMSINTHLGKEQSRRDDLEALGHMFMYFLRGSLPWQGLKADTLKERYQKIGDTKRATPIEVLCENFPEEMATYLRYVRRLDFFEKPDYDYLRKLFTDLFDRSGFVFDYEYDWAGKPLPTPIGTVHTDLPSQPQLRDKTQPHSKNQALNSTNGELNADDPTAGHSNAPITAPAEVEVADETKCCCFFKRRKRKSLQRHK
Chain of Casein kinase I isoform gamma-1 (Homo sapiens) (Q9HCP0 whole entry, looked up, canonical isoform): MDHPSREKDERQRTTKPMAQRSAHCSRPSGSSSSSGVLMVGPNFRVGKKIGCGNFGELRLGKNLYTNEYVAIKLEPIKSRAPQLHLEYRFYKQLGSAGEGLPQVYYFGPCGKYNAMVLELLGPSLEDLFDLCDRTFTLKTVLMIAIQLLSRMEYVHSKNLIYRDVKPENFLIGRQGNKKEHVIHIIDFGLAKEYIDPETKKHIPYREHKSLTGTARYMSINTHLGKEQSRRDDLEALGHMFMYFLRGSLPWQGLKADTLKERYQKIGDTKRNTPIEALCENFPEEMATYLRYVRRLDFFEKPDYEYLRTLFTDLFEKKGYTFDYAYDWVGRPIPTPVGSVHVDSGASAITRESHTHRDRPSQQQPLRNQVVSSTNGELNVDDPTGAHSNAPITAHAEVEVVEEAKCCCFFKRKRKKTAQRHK
Chain of Casein kinase I isoform alpha (Homo sapiens) (P48729 2-337 limits assumed): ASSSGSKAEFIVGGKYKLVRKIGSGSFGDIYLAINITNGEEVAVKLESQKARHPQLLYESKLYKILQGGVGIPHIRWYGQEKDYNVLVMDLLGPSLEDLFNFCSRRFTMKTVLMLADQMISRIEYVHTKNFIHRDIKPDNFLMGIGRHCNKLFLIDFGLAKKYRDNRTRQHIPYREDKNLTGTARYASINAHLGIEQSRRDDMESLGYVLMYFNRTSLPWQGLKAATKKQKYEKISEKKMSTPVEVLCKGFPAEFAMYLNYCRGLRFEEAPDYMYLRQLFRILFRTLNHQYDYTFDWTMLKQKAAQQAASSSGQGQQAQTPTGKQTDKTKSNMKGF

In the case of `CC(C)c1ccc(-c2cc(-c3c[nH]nc3-c3ccccn3)ccn2)cc1`, the inhibition in assay [1] is -0.11%; in [2], 0.45%; in [3] it was 0.81%; in assay [4] it was -0.82%; in assay [5], -1.06%; in assay [6], 3.57%. Also, the inhibition was 9.88% in [7], 0.64% in assay [8], 2.41% in assay [9] and 0.19% in assay [10].
Turning to `c1cnn2ncc(-c3ccnc(NCCCN4CCOCC4)n3)c2c1`, the inhibition in [1] came out at 1.95%; in [2], 3.58%; in [3] it was 2.58%; in assay [4] it was 2.3%; in assay [5], 1.85%; in assay [6], 2.74%. Also, the inhibition in assay [7] came to 16.4%; in [8], 3.57%; in [9], 4.83%; in assay [10] it was 3.07%.
Consider `COc1ccc(-c2nn3ncccc3c2-c2ccnc(Nc3ccc(F)c(F)c3)n2)cc1`, for which the inhibition in assay [1] amounted to 5.55%; in assay [2] it was 4.21%; in assay [3] it was 5.79%; in assay [4], 2.03%; in assay [5], 5.03%; in assay [6], 4.64%. Besides, the inhibition in [7] was 6.66%; in assay [8] it was 4.01%; in [9], 4.36%; in [10], 3.31%.
As for `Nc1nccc(-c2c(-c3ccc(F)cc3)ncn2C2CCNCC2)n1`, the inhibition is -0.8% and 3.12% in [1]; -0.43% and -0.33% in assay [2]; -1.08% and -1.15% in [3]; -2.53% and 0.42% in assay [4]; -0.67% and -0.42% in [5]; 61.4% and 67% in [6]. Moreover, the inhibition in assay [7] is 85% and 86.4%; in assay [8] it was -1.9% and 1.36%; in assay [9], 8.77% and 13.7%; in assay [10] it was -1.89% and 0.78%.
With `Fc1cccc(COc2ccc(Nc3ncncc3C#Cc3ccccc3)cc2Cl)c1`, the inhibition in assay [1] came to 6.39%; in assay [2], 3.55%; in [3] it was 6.94%; in assay [4] it was 2.49%; in assay [5] it was 4.25%; in assay [6], 5.09%. Further, the inhibition stood at 7.86% in [7], 4.27% in assay [8], 4.53% in assay [9] and 3.09% in assay [10].
As to `COc1ccc2ncn(-c3cc(O[C@H](C)c4ccccc4C(F)(F)F)c(C(N)=O)s3)c2c1`, the inhibition in assay [1] is -0.87%; in assay [2], 1.48%; in assay [3] it was 1.53%; in assay [4], -0.29%; in assay [5], 0.97%; in assay [6], 0.31%. Further, the inhibition was 2.23% in [7], -1.06% in [8], -0.1% in [9] and -0.92% in assay [10].
Consider `COc1ccc(Nc2ncc(-c3ccccc3)o2)cc1OC`, for which the inhibition was found to be 10.7% in assay [1]; 0.54% in [2]; 1.75% in [3]; 0.12% in [4]; 0.02% in [5]; 3.39% in [6]. Besides, the inhibition in [7] is 6.61%; in assay [8], 0.83%; in [9], 3.24%; in assay [10] it was 0.28%.
In the case of `CN(C)CCNC(=O)Nc1ccc(N(C)c2ccnc(Nc3ccc(CS(C)(=O)=O)cc3)n2)cc1`, the inhibition was 5.74% in assay [1]; 2.28% in assay [2]; 5.73% in assay [3]; 0.57% in assay [4]; -1.45% in assay [5]; 2.02% in assay [6]. Further, the inhibition in assay [7] was determined as 5.94%; in assay [8], 3.74%; in assay [9] it was 4.96%; in assay [10], 4.73%.
Take `CN(c1ccc(NC(=O)NCCN2CCOCC2)cc1)c1ccnc(Nc2ccc(CS(C)(=O)=O)cc2)n1`: the inhibition in assay [1] was found to be 4.49%; in assay [2], 4.48%; in assay [3], 5.87%; in [4] it was 4.78%; in assay [5], 3.15%; in assay [6], 1.71%. Further, the inhibition in [7] was found to be 2.52%; in [8] it was 2.63%; in [9], 3.24%; in assay [10], 3.34%.
With `Nc1ncnc2occ(-c3ccc(NC(=O)Nc4cc(C(F)(F)F)ccc4F)cc3)c12`, the inhibition was 6.12% and 3.01% in assay [1]; 0.74% and -0.54% in assay [2]; -2.13% and 0.25% in assay [3]; 0.34% and -1.88% in assay [4]; -2.39% and -1.51% in assay [5]; -0.66% and -1.83% in [6]. Also, the inhibition in assay [7] is 4.18% and -1.62%; in assay [8], 1.37% and -1.43%; in assay [9], 5.11% and 0.87%; in [10] it was 0.83% and -2.39%.
Regarding `CN1CCC(n2cnc(-c3ccc(F)cc3)c2-c2ccnc(NCCO)n2)CC1`, the inhibition turned out to be 7.57% in assay [1]; 4.44% in assay [2]; 6.56% in [3]; 3.07% in assay [4]; 4.33% in [5]; 37% in [6]. Further, the inhibition amounted to 73.4% in [7], 4.15% in assay [8], 8.74% in [9] and 2.94% in [10].
For `Cc1c2ccc(N(C)c3ccnc(Nc4cccc(S(N)(=O)=O)c4)n3)cc2nn1C`, the inhibition turned out to be 8.43% in assay [1]; 3.59% in [2]; 3.32% in assay [3]; 1.26% in assay [4]; 1.14% in [5]; 3.21% in [6]. Besides, the inhibition in assay [7] was 4.51%; in assay [8] it was 1.31%; in assay [9], 1.52%; in assay [10] it was -0.37%.
With `CC1(C)CC(n2cnc(-c3ccc(F)cc3)c2-c2ccnc(N)n2)CC(C)(C)N1`, the inhibition is 0.35% in assay [1]; 1.43% in assay [2]; 2.2% in assay [3]; 0.62% in assay [4]; 2.34% in assay [5]; 12.5% in assay [6]. Moreover, the inhibition in assay [7] stood at 58.5%; in assay [8], 0.31%; in [9], 2.25%; in assay [10] it was 0.35%.
`COc1ccccc1-c1cc(/C=C2\C(=O)Nc3ncc(Br)cc32)cc(Br)c1O`: the inhibition turned out to be 6.07% in assay [1]; 4.24% in assay [2]; 6.09% in [3]; 2.5% in [4]; 1.91% in [5]; 2.91% in [6]. Besides, the inhibition in assay [7] is 5.66%; in assay [8], 5.05%; in [9], 5.44%; in [10] it was 3.14%.
Turning to `OCCCNc1nccc(-c2c(-c3ccc(F)cc3)nn3cc(C(F)(F)F)ccc23)n1`, the inhibition is 5.25% in [1]; 1.75% in assay [2]; -0.99% in [3]; 1.56% in [4]; -2.79% in [5]; 8.54% in assay [6]. For the same molecule, the inhibition stood at 28.7% in [7], 1.82% in assay [8], 4.37% in [9] and 0.31% in [10].
Turning to `CS(=O)(=O)Nc1ccc(-c2cc(-c3ccccc3)cc(C(N)=O)c2N)cc1`, the inhibition in [1] was 2.08%; in assay [2], 2.3%; in assay [3] it was 2.85%; in assay [4], 0.46%; in assay [5], 1.61%; in assay [6], 0.02%. The inhibition in assay [7] turned out to be 2.47%; in assay [8], 0.73%; in assay [9] it was 0.84%; in [10] it was 0.2%.
